# Inconclusive results are not listed. The source made the active and inactive calls. Rule for the calls: active = hit-call score of the fitted dose curve at least 0.9, where 1 is the maximum; inconclusive = response in the unintended direction; inactive = score below 0.9.
# How the values were obtained:
# [1] = target: human Adrenergic, Beta 1 Receptor (Adrb1), ADRB1 (gene 153) (UniProt P08588); assay: NVS_GPCR_hAdrb1: NovaScreen (NVS) G Protein-Coupled Receptor Assay for human Adrenergic, Beta 1 Receptor (Adrb1) (AID 2283258)
# Procedure: NVS_GPCR_hAdrb1 is a biochemical, single-readout assay that uses extracted gene-proteins from Human neuroepithelioma cells in a cell-free assay. Measurements were taken 2 hours after chemical dosing in a 96-well plate.NVS_GPCR_hAdrb1 is one of one assay component(s) measured or calculated from the NVS_GPCR_hAdrb1 assay. It is designed to make measurements of radioligand binding, a form of binding reporter, as detected with scintillation counting signals by Filter-based radiodetection technology.Data from the assay component NVS_GPCR_hAdrb1 was analyzed into 1 assay endpoint. This assay endpoint, NVS_GPCR_hAdrb1, was analyzed in the positive analysis fitting direction relative to DMSO as the negative control and baseline of activity. Using a type of binding reporter, loss-of-signal activity can be used to understand changes in the binding as they relate to the gene ADRB1. Furthermore, this assay endpoint can be referred to as a primary readout, because the performed assay has only produced 1 assay endpoint. To generalize the intended target to other relatable targets, this assay endpoint is annotated to the gpcr intended target family, where the subfamily is rhodopsin-like receptor. […]
# [2] = target: Beta-2 adrenergic receptor (Homo sapiens) (UniProt P07550); assay: NVS_GPCR_hAdrb2: NovaScreen (NVS) G Protein-Coupled Receptor Assay for human Adrenergic, Beta 2 Receptor (Adrb2) (AID 2283261)
# Procedure, shortened: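 Filter-based radioligand binding using receptor prepared from CHO cells, 1 h incubation, scintillation counting. Primary screen in duplicate at 25 uM, actives retested in concentration series; loss of binding relative to DMSO.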
# [3] = target: human Dopamine Receptor D4.4 (DRD4.4), DRD4 (gene 1815) (UniProt P21917); assay: NVS_GPCR_hDRD4.4: NovaScreen (NVS) G Protein-Coupled Receptor Assay for human Dopamine Receptor D4.4 (DRD4.4) (AID 2283264)
# Procedure, shortened: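 Radioligand displacement on human DRD4.4 from CHO-derived membranes, 1 hour incubation, bound counts read by filtration and scintillation. Primary screen in duplicate at 25 uM; actives followed up in concentration series.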
# [4] = target: human Adrenergic, Beta 3 Receptor (Adrb3), ADRB3 (gene 155) (UniProt P13945); assay: NVS_GPCR_hAdrb3: NovaScreen (NVS) G Protein-Coupled Receptor Assay for human Adrenergic, Beta 3 Receptor (Adrb3) (AID 2283262)
# Procedure, shortened: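 Membranes from SK-N-MC cells pretreated with isoproterenol and 8-bromo-cAMP were used in a radioligand competitive displacement binding assay. Binding was read by filter-based scintillation counting 1 hour after dosing. Primary screening was in duplicate at 25 uM, with concentration series in follow-up.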
# [5] = target: human Histamine 1 Receptor (H1), HRH1 (gene 3269) (UniProt P35367); assay: NVS_GPCR_hH1: NovaScreen (NVS) G Protein-Coupled Receptor Assay for human Histamine 1 Receptor (H1) (AID 2283268)
# Procedure, shortened: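 Cell-free radioligand displacement at human H1 receptor, 1 h, filter scintillation counting; primary screen 25 uM in duplicate, hits in concentration series; loss of binding fitted vs DMSO.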
# [6] = target: human Endothelin Receptor Type B (ETB), EDNRB (gene 1910) (UniProt P24530); assay: NVS_GPCR_hETB: NovaScreen (NVS) G Protein-Coupled Receptor Assay for human Endothelin Receptor Type B (ETB) (AID 2283267)
# Procedure, shortened: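 Human astrocytoma cell membranes; radioligand competitive binding read by filter scintillation counting 4 hours after dosing. Single-concentration duplicate screen at 25 uM, then singleton concentration-response up to 50 uM; loss of signal versus DMSO.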
# Chain of human Histamine 1 Receptor (H1), HRH1 (gene 3269) (P35367 whole entry, looked up): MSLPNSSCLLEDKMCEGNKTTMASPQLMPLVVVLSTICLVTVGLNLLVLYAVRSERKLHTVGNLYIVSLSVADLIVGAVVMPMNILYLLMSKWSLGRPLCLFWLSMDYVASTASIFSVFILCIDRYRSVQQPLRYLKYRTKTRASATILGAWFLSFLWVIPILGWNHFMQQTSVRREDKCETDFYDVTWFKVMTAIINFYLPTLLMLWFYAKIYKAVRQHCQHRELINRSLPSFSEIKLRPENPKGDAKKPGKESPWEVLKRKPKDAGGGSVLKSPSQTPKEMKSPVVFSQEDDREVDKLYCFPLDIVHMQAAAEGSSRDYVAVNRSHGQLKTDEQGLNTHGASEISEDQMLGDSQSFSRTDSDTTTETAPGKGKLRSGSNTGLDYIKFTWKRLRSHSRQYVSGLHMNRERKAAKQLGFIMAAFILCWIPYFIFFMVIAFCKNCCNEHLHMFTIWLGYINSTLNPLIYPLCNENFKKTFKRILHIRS
# Chain of human Dopamine Receptor D4.4 (DRD4.4), DRD4 (gene 1815) (P21917 whole entry, looked up): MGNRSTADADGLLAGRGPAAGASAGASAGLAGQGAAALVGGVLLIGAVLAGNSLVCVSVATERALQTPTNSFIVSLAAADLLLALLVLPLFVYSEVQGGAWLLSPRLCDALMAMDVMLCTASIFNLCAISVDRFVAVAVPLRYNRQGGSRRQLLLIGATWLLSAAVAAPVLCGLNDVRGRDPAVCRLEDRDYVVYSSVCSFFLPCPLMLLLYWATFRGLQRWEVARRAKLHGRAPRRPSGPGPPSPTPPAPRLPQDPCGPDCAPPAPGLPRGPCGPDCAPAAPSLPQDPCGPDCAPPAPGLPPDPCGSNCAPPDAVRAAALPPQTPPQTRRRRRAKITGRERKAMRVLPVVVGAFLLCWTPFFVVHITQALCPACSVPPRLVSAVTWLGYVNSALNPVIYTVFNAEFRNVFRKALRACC
# Chain of human Adrenergic, Beta 3 Receptor (Adrb3), ADRB3 (gene 155) (P13945 whole entry, looked up): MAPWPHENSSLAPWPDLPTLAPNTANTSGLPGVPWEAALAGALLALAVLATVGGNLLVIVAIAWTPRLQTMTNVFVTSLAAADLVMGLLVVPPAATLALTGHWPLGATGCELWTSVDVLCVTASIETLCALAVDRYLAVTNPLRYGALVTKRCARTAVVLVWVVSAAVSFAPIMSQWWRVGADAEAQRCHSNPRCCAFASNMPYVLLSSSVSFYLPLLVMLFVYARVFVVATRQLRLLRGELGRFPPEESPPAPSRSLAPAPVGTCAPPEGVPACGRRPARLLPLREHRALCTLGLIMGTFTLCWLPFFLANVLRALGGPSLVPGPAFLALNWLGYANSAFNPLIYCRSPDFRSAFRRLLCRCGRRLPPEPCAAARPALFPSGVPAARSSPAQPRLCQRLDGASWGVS
# Chain of human Adrenergic, Beta 1 Receptor (Adrb1), ADRB1 (gene 153) (P08588 whole entry, looked up): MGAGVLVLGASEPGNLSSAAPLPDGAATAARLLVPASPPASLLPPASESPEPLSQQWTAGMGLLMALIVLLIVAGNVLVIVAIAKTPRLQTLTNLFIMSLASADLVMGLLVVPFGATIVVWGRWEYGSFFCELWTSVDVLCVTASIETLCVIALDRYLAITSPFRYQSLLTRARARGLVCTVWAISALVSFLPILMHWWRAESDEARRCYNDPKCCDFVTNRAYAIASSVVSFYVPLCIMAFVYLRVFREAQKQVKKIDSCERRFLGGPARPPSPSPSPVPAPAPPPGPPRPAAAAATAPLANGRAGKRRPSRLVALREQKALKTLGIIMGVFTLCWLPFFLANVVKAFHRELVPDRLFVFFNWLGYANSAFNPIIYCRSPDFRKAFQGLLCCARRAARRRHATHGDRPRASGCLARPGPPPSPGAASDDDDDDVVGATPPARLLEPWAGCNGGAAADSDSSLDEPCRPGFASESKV
# Chain of human Endothelin Receptor Type B (ETB), EDNRB (gene 1910) (P24530 whole entry, looked up): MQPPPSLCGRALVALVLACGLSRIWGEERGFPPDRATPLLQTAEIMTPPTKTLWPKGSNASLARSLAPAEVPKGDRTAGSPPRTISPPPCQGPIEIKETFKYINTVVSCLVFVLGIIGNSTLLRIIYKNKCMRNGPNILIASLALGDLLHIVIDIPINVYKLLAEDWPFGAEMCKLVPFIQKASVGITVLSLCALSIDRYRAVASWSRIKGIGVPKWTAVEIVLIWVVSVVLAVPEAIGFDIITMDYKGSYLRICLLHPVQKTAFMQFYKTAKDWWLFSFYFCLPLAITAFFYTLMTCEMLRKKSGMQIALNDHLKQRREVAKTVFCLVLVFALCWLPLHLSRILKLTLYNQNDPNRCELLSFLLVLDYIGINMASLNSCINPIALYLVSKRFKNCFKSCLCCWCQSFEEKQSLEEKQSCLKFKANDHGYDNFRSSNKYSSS
# Chain of Beta-2 adrenergic receptor (Homo sapiens) (P07550 whole entry, looked up): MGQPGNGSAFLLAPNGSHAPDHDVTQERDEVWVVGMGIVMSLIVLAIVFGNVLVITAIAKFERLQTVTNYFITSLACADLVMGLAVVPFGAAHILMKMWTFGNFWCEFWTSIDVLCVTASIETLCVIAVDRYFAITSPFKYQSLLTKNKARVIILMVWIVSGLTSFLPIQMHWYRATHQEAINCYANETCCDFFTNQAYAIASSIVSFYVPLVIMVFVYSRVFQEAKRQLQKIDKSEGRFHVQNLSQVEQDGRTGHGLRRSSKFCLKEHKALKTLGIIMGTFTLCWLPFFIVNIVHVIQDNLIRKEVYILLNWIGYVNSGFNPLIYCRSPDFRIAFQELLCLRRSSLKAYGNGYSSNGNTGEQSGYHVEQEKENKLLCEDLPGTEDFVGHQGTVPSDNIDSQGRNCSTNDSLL
smiles,measurement,setting,value
CC[C@H](C)[C@H]1O[C@]2(C=C[C@@H]1C)C[C@@H]1C[C@@H](C/C=C(\C)[C@@H](O[C@H]3C[C@H](OC)[C@@H](O[C@H]4C[C@H](OC)[C@@H](NC)[C@H](C)O4)[C@H](C)O3)[C@@H](C)/C=C/C=C3\CO[C@@H]4[C@H](O)C(C)=C[C@@H](C(=O)O1)[C@]34O)O2,AC50,[1],9.83 µM (active)
same,AC50,[2],18.1 µM (active)
same,AC50,[3],16.2 µM (active)
CON=C(C(=O)OC)c1ccccc1CON=C(C)c1cccc(C(F)(F)F)c1,outcome,[4],inactive
CCOP(=O)(SC(C)CC)N1CCSC1=O (centres undefined),outcome,[4],inactive
same,outcome,[5],inactive
Cc1cc(C2CC2)nc(Nc2ccccc2)n1,AC50,[3],12.3 µM (active)
CNC(=O)Oc1cccc2c1OC(C)(C)O2,outcome,[6],inactive
CN(C)C(=O)Nc1cccc(C(F)(F)F)c1,outcome,[5],inactive
